The values that follow come from publication PMC7862700, “An all-to-all approach to the identification of sequence-specific readers for epigenetic DNA modifications on cytosine”.

Common to all, as to assay: DAPPL (digital affinity profiling via proximity ligation, sequencing); 10 mM Tris-HCl pH 7.5, 50 mM NaCl, 1 mM DTT, 4% glycerol, room temperature, 30 min; GST-TFs on glutathione beads, 16-mer random dsDNA library, 0.1% formaldehyde crosslink after washing; high values mean tight binding
Assay [1] concerns the target T1, FEV (Homo sapiens, UniProt Q99581 1-238).
T1 sequence: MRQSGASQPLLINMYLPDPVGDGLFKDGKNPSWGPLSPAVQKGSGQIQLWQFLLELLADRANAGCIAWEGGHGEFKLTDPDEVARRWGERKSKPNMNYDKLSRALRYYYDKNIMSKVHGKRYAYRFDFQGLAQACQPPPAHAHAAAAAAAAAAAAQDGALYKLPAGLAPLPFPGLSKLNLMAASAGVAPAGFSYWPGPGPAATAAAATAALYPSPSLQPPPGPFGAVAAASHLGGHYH
The settings on record: protein: recombinant; tags: N-terminal GST; dsDNA, one strand shown. The essentials: (§1)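 Human transcription factors fused to GST were expressed in yeast, captured on glutathione beads, given DNA barcodes and pooled with a GST-only negative control. Pools were incubated with 200 nmole of a 16-mer random double-stranded DNA library in Tris/NaCl/DTT/glycerol buffer at room temperature for 30 min. They were then washed, crosslinked with 0.1% formaldehyde, proximity-ligated (BsaI/T4 ligase, 1 h, 37 °C), PCR-amplified and sequenced on an Illumina NextSeq500. Binding signal is each 6-mer's read frequency for a factor divided by its frequency for the GST control.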

In assay [2] the target is ETV5 (Homo sapiens, UniProt P41161 1-510). The settings on record: protein: recombinant; tags: N-terminal GST; dsDNA, one strand shown. The essentials:
as §1

Assay [3] has as its target HSF1 (Homo sapiens, UniProt Q00613 1-529). The settings on record: protein: recombinant; tags: N-terminal GST; chain copies: 3; dsDNA, one strand shown. The essentials: as §1
Assay [4] has as its target T2, SPIC (Homo sapiens, UniProt Q8N5J4 1-248).
T2 sequence: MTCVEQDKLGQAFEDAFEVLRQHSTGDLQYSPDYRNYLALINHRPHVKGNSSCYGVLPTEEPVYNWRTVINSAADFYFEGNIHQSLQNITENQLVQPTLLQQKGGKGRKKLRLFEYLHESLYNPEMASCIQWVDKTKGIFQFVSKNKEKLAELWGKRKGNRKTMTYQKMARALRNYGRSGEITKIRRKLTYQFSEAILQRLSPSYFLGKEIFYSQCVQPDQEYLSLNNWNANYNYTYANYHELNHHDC
The settings on record: protein: recombinant; tags: N-terminal GST; dsDNA, one strand shown. The essentials: as §1

Assay [5] concerns the target ELF4 (Homo sapiens, UniProt Q99607 1-663). The settings on record: protein: recombinant; tags: N-terminal GST; dsDNA, one strand shown. The essentials: as §1
Assay [6] addresses T3, ELK4 (Homo sapiens, UniProt P28324-2 1-405).
T3 sequence: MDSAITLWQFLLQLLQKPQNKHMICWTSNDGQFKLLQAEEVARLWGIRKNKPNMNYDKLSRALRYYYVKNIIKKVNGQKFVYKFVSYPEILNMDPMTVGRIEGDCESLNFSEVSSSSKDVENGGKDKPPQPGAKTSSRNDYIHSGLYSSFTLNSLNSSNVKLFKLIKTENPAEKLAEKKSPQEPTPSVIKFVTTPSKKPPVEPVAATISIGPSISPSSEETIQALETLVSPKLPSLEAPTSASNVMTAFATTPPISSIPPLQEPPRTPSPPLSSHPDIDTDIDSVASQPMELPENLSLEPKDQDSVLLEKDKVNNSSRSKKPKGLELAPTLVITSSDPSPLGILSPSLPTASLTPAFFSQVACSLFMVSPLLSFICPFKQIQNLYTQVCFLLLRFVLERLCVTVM
The settings on record: protein: recombinant; tags: N-terminal GST; dsDNA, one strand shown. The essentials: as §1

The target of assay [7] is T4, ETV2 (Homo sapiens, UniProt O00321 1-342).
T4 sequence: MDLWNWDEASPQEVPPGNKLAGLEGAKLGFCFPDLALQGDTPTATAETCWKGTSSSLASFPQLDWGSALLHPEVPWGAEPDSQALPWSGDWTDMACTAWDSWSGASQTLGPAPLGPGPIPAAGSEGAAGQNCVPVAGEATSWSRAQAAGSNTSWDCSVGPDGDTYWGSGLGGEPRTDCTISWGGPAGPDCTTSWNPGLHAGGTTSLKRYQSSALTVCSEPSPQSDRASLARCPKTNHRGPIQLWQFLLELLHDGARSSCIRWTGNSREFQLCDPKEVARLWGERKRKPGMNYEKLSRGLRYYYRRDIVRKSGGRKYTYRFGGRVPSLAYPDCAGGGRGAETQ
The settings on record: protein: recombinant; tags: N-terminal GST; dsDNA, one strand shown. The essentials:
as §1

The target of assay [8] is T5, ELF3 (Homo sapiens, UniProt P78545 1-371).
T5 sequence: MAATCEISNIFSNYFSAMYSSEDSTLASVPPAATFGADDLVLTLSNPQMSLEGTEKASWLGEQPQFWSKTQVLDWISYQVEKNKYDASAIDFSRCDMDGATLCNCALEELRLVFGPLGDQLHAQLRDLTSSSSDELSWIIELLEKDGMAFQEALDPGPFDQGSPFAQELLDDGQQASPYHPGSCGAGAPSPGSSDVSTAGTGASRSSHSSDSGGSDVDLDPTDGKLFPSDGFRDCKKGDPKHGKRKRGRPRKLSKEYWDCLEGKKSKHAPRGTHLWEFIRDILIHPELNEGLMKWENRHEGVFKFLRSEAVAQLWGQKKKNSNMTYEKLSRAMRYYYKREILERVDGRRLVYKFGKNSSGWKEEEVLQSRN
The settings on record: protein: recombinant; tags: N-terminal GST; dsDNA, one strand shown. The essentials:
as §1

In assay [9] the target is CRX (Homo sapiens, UniProt O43186 1-299). The settings on record: protein: recombinant; tags: N-terminal GST; dsDNA, one strand shown. The essentials:
as §1

Assay [10] concerns the target ETV1 (Homo sapiens, UniProt P50549 1-477). The settings on record: protein: recombinant; tags: N-terminal GST; dsDNA, one strand shown. The essentials: as §1
For assay [11], the target named is T6, ERF (Homo sapiens, UniProt P50548 1-548).
T6 sequence: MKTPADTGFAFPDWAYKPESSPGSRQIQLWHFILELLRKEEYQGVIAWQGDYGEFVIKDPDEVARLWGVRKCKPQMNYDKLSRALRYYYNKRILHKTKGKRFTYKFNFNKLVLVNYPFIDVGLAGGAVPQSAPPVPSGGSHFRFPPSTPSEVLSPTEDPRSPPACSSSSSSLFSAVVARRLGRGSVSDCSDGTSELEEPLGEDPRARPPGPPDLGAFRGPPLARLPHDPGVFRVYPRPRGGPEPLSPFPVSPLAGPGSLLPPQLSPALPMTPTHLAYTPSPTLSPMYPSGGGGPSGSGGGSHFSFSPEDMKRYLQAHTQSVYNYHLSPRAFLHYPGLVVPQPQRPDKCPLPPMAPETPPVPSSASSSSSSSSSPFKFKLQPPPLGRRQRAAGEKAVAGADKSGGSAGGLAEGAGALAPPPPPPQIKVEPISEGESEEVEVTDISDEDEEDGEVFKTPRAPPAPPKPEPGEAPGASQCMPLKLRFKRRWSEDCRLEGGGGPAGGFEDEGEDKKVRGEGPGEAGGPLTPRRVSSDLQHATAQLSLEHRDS
The settings on record: protein: recombinant; tags: N-terminal GST; dsDNA, one strand shown. The essentials:
as §1

Assay [12] addresses T7, ETV3L (Homo sapiens, UniProt Q6ZN32 1-361).
T7 sequence: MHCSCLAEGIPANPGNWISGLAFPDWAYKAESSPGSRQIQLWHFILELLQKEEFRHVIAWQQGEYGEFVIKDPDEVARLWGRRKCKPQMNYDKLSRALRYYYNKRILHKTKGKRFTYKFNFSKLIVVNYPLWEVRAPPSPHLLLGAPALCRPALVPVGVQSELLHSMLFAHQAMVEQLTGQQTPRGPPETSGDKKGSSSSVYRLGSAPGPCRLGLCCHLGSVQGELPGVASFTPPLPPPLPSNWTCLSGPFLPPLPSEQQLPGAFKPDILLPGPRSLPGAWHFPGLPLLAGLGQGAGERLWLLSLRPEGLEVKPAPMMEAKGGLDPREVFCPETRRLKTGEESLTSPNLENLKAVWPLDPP
The settings on record: protein: recombinant; tags: N-terminal GST; dsDNA, one strand shown. The essentials: as §1

Assay [13] has as its target T8, ETS2 (Homo sapiens, UniProt P15036 1-469).
T8 sequence: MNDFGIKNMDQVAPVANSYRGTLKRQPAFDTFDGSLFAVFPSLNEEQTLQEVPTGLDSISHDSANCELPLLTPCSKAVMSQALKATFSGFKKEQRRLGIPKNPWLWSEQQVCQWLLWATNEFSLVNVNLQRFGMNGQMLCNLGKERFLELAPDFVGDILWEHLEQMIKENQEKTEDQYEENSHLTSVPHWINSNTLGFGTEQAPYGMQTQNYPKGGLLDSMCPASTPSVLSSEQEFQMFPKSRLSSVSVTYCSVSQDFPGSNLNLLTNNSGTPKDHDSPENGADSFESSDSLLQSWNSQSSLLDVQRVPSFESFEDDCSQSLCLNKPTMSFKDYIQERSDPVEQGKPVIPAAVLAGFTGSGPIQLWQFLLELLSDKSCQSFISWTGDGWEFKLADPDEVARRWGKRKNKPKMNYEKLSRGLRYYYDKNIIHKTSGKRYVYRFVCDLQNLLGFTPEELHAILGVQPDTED
The settings on record: protein: recombinant; tags: N-terminal GST; dsDNA, one strand shown. The essentials: as §1

Assay [14] has as its target T9, SPDEF (Homo sapiens, UniProt O95238 1-335).
T9 sequence: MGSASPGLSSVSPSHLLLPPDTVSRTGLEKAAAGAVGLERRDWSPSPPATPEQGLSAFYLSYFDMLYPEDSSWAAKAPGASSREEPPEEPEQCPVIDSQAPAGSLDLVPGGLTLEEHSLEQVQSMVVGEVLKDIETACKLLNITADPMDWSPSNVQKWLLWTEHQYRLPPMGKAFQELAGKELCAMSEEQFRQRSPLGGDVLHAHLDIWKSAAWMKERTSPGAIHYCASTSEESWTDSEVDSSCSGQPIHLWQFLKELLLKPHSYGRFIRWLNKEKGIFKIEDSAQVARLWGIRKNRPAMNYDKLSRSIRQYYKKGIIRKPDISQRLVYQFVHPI
The settings on record: protein: recombinant; tags: N-terminal GST; dsDNA, one strand shown. The essentials:
as §1

Assay [15] deals with T10, ETV7 (Homo sapiens, UniProt Q9Y603 1-341).
T10 sequence: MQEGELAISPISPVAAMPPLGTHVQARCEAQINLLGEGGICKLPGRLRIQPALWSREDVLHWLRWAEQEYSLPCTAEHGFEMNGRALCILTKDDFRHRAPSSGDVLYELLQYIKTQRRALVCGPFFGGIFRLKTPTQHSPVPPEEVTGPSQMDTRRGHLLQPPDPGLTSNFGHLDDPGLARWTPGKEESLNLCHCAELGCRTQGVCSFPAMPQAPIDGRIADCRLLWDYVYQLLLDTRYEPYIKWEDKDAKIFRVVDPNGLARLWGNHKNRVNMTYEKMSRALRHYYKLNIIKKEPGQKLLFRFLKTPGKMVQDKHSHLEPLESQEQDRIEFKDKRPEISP
The settings on record: protein: recombinant; tags: N-terminal GST; dsDNA, one strand shown. The essentials: as §1

Assay [16] deals with T11, ELF5 (Homo sapiens, UniProt Q9UKW6-2 1-255).
T11 sequence: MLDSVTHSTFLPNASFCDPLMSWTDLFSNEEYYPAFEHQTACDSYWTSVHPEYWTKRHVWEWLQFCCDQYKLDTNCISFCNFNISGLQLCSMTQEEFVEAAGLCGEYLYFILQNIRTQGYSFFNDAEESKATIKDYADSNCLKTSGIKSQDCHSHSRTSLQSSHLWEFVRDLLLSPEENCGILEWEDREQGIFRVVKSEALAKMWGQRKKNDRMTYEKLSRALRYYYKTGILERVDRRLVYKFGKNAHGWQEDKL
The settings on record: protein: recombinant; tags: N-terminal GST; dsDNA, one strand shown. The essentials: as §1

In assay [17] the target is T12, ETV3 (Homo sapiens, UniProt P41162-2 1-143).
T12 sequence: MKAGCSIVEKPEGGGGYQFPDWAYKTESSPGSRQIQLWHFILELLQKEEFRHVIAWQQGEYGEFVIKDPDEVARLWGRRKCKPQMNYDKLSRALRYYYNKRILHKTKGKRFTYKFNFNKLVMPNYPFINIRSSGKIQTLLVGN
The settings on record: protein: recombinant; tags: N-terminal GST; dsDNA, one strand shown. The essentials:
as §1

Assay [18] concerns the target ETV6 (Homo sapiens, UniProt P41212 1-452). The settings on record: protein: recombinant; tags: N-terminal GST; dsDNA, one strand shown. The essentials: as §1

Sequence of HSF1 (Q00613 whole entry): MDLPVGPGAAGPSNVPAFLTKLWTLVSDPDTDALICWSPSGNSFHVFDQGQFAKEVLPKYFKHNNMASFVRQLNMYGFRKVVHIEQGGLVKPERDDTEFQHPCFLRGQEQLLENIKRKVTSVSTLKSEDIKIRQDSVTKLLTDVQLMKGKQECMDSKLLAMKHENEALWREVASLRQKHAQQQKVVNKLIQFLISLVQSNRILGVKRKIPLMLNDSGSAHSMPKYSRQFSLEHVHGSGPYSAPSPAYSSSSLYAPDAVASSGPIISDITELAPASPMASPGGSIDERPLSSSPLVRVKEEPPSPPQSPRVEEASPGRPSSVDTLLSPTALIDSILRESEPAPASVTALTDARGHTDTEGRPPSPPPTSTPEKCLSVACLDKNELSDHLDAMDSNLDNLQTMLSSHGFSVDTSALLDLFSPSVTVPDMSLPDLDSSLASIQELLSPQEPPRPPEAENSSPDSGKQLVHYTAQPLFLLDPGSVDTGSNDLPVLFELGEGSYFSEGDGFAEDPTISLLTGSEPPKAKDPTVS
Sequence of ETV6 (P41212 whole entry): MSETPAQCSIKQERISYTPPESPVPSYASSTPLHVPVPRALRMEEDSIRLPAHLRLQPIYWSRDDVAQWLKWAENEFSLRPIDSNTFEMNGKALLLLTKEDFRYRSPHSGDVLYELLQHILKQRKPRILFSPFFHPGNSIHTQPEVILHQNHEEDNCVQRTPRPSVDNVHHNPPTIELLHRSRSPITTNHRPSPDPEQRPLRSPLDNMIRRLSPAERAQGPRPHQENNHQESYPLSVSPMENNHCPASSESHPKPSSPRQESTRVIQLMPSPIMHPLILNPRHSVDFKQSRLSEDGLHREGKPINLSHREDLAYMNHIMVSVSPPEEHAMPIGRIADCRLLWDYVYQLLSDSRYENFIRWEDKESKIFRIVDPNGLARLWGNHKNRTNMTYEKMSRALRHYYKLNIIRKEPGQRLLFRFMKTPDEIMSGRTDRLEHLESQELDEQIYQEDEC
Sequence of ETV5 (P41161 whole entry): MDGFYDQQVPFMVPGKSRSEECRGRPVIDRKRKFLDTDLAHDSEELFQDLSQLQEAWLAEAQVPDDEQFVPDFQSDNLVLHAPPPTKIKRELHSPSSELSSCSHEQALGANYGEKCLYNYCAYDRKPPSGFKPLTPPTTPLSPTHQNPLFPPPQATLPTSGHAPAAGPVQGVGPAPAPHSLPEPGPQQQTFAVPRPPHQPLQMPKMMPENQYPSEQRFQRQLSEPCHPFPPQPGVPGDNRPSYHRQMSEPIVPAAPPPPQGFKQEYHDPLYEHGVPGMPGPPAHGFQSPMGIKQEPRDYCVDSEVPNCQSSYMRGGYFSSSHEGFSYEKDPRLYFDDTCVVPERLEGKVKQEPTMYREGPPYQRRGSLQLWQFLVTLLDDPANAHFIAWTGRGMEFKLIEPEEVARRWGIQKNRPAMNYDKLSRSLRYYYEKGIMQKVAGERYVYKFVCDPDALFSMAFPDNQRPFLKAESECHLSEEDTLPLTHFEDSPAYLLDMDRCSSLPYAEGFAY
Sequence of ETV1 (P50549 whole entry): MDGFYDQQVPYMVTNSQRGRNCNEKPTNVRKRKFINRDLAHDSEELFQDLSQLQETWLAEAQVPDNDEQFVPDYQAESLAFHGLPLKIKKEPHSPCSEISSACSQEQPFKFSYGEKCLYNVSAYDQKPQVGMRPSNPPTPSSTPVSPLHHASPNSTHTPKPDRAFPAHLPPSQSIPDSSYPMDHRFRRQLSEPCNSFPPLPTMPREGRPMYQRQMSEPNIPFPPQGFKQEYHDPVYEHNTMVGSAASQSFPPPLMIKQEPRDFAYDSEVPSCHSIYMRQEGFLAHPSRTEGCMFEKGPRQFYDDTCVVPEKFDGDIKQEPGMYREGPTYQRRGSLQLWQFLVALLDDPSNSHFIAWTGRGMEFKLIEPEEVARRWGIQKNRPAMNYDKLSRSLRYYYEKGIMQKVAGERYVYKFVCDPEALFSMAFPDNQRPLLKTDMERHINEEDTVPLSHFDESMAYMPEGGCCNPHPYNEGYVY
Sequence of CRX (O43186 whole entry): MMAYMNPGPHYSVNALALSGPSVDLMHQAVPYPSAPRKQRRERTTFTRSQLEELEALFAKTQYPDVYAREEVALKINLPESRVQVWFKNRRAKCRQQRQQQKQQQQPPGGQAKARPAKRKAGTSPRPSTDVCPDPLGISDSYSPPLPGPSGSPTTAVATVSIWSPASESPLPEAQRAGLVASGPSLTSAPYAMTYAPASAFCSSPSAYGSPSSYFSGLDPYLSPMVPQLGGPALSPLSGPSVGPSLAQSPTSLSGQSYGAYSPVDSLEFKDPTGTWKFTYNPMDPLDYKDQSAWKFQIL
Sequence of ELF4 (Q99607 whole entry): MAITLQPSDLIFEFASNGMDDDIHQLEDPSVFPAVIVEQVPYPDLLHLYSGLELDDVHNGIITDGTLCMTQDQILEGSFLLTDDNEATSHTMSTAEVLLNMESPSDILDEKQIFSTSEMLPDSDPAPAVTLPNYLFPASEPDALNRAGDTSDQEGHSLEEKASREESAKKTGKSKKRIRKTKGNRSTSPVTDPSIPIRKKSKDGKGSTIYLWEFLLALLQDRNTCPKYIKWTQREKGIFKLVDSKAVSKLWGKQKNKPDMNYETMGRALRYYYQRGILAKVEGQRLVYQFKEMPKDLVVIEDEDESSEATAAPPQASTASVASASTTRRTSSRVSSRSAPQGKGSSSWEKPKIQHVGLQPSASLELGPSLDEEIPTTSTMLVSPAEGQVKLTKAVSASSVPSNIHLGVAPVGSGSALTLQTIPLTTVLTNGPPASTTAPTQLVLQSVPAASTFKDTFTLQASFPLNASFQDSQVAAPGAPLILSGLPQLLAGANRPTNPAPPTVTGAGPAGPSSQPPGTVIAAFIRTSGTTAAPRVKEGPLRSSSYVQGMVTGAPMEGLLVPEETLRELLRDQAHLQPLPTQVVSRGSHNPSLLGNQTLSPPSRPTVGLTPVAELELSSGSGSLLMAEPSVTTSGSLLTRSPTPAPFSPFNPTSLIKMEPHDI

For CCTCCT, the binding signal in [1] was 1.46 fold enrichment (6-mer frequency, TF over GST control); in assay [2], 1.59 fold enrichment (6-mer frequency, TF over GST control); in assay [3], 1.3 fold enrichment (6-mer frequency, TF over GST control); in [4], 1.47 fold enrichment (6-mer frequency, TF over GST control); in assay [5], 1.66 fold enrichment (6-mer frequency, TF over GST control); in assay [6] it was 1.61 fold enrichment (6-mer frequency, TF over GST control). For the same sequence, the binding signal in [7] is 1.45 fold enrichment (6-mer frequency, TF over GST control); in assay [8], 1.2 fold enrichment (6-mer frequency, TF over GST control); in assay [9] it was 1.32 fold enrichment (6-mer frequency, TF over GST control); in assay [10], 1.52 fold enrichment (6-mer frequency, TF over GST control); in assay [11], 1.64 fold enrichment (6-mer frequency, TF over GST control); in [12], 1.44 fold enrichment (6-mer frequency, TF over GST control). The binding signal is 1.57 fold enrichment (6-mer frequency, TF over GST control) in assay [13]; 1.58 fold enrichment (6-mer frequency, TF over GST control) in assay [14]; 1.61 fold enrichment (6-mer frequency, TF over GST control) in [15]; 1.9 fold enrichment (6-mer frequency, TF over GST control) in assay [16]; 1.46 fold enrichment (6-mer frequency, TF over GST control) in assay [17]; 1.55 fold enrichment (6-mer frequency, TF over GST control) in assay [18].
